Shown are actives, neighbours in structure and some others; about 3.4% of the full set was active somewhere.
Sm TGR inh: qHTS Assay for the Inhibitors of Schistosoma Mansoni Peroxiredoxins. purified TGR, DTNB reduction, TNB absorbance 405 nm. Potency, µM (titrated, usually from 114 µM), for the others: at the highest dose activity change, negative = inhibition, most hits filed as inhibitors. 360,000 compounds, 3% hits. Schistosoma mansoni thioredoxin glutathione reductase (TGR), Q962Y6; further: nearly all actives have a fitted effect of over 60% in size
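First, TGR (20 nM dispensed) and NADPH were mixed with compound. Second, a 15 min room-temperature incubation followed. Third, further NADPH and then DTNB were added to start the reaction. Finally, TNB absorbance was monitored kinetically.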
RE007 growth inh: qHTS Assay for Inhibitors of the HIV-1 protein Vpr. S. pombe RE007 Vpr strain, BacTiter-Glo ATP luminescence, 24 h. AID 651644, 2012. 360,000 compounds, 0.21% hits. Potency, µM (doses to about 92.2 µM), for inactives: at the highest dose activity change, negative = less growth, usual class: inhibitors; active means well fitted falling curve with a large enough effect; inconclusive means small, poorly fitted or top-dose-only effect; inactive means no such curve, though single readings can be large or run the other way; further: nearly all actives have a fitted effect of over 50% in size
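Fission yeast RE007 carrying one integrated HIV-1 vpr copy, seeded at OD 0.01 in PMG+AL medium with 23 nL pinned compound. Grown 24 h at 30 degrees; viability read by BacTiter-Glo luminescence after 5 min.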
AmpC inh no detg: qHTS Inhibitors of AmpC Beta-Lactamase (assay without detergent). Potency, µM (top dose mostly 57.1 µM), for inactives: at the top dose activity change, negative = inhibition, hits mostly inhibitors. P00811. 330,000 compounds, 0.52% hits. AmpC nitrocefin hydrolysis, absorbance 480 nm, 0.0001% Triton;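 further: plate controls were no compound for no effect and no enzyme for full effect; nearly all actives have a fitted effect of over 20% in size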
Target sequence (P00811 whole entry, looked up): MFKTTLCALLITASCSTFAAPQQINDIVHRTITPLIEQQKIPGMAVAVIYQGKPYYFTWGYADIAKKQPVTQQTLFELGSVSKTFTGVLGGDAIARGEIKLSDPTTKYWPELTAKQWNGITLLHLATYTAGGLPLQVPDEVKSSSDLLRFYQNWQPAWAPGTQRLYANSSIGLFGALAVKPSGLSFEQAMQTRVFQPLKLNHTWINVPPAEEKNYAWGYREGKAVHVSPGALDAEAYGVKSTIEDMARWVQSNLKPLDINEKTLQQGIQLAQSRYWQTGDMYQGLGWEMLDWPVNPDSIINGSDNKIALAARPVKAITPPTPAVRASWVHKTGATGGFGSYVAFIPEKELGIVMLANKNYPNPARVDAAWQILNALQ
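AmpC (5.3 nM in the dispensed reagent) in 20 mM phosphate pH 7.0 with 0.01% (detergent screen) or 0.0001% Triton X-100 was preincubated with compounds for 15 min at room temperature. Nitrocefin was then added from an 800 uM solution, and hydrolysis was followed at 480 nm.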
AmpC detergent: qHTS Inhibitors of AmpC Beta-Lactamase (assay with detergent) | AID 485294, 2010 | P00811 | 370,000 compounds, 0.041% hits | Potency, µM (top dose mostly 114 µM), without a hit: top-dose activity change, negative = inhibition, actives largely listed as inhibitors | AmpC hydrolysis of nitrocefin, absorbance 480 nm, 0.01% Triton;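 further: 0% = no-compound wells and -100% = no-enzyme wells; nearly all actives have a fitted effect of over 25% in size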
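20 mM phosphate pH 7.0 + 0.01% (detergent screen) or 0.0001% Triton X-100; 5.3 nM AmpC reagent; cpd preinc 15 min RT; nitrocefin (800 uM stock) to start; A480 q20 s × 4 min; Activity was normalised to no-enzyme and no-compound control wells.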
Giardia FBPA inh-1: qHTS Assay for Inhibitors of Fructose-1,6-bisphosphate Aldolase from Giardia Lamblia | purified Giardia FBPA | Potency, µM (doses to about 59.6 µM), for inactives: at the top dose activity, negative = inhibition, actives largely listed as inhibitors | A8B2U2 | 290,000 compounds, 0.71% hits; further: nearly all actives have a fitted effect of over 55% in size
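Giardia FBPA (40 nM reagent) was preincubated 10 min at RT with compound (up to 57.5 uM final), then substrate plus GAPDH/TPI/NAD/arsenate coupling system with diaphorase/resazurin was added; resorufin fluorescence (525/598 nm) was read after 20 min.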
Giardia growth: qHTS Assay for Inhibitors of Fructose-1,6-bisphosphate Aldolase from Giardia Lamblia: Giardia lamblia growth inhibition. shares compounds with Giardia FBPA inh-1. Giardia lamblia trophozoite growth inhibition. Potency, µM (top dose mostly 57.5 µM), inactives show at the top dose activity change, negative = inhibition, usual class: inhibitors. 1,500 compounds, 5% hits. AID 2785, 2010;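 further: trophozoites exposed to compound for 48 h at 37 °C; nearly all actives have a fitted effect of over 70% in size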
Mammal cell tox: qHTS Assay for Inhibitors of Fructose-1,6-bisphosphate Aldolase from Giardia Lamblia: Mammalian cellular toxicity. shares compounds with Giardia FBPA inh-1. mammalian cell viability counter-screen, qHTS. Potency, µM (highest dose often 57.5 µM), without a hit: at the highest dose viability change, negative = toxicity, usual class: inhibitors. 1,500 compounds, 4% hits;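 further: Chinese hamster ovary cells used as mammalian cytotoxicity surrogate; viability measured as cellular ATP by luminescence; compound exposure lasted 48 h before reading; nearly all actives have a fitted effect of over 60% in size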
Giardia FBPA inh-2: qHTS Assay for Inhibitors of Fructose-1,6-bisphosphate Aldolase from Giardia Lamblia: Primary screen confirmation | purified Giardia aldolase enzyme activity, qHTS | shares compounds with Giardia FBPA inh-1 | 1,500 compounds, 5% hits | Potency, µM (series often up to 57.5 µM), for inactives: at the highest dose activity change, negative = inhibition, hits mostly inhibitors | AID 2787, 2010; further: nearly all actives have a fitted effect of over 45% in size
Rabbit aldolase: qHTS Assay for Inhibitors of Fructose-1,6-bisphosphate Aldolase from Giardia Lamblia: Rabbit FBPA Selectivity. shares compounds with Giardia FBPA inh-1. Rabbit muscle FBPA enzyme inhibition, selectivity counter-screen. Potency, µM (top dose mostly 57.5 µM), inactives show at the top dose activity, negative = inhibition, usual class: inhibitors. 1,500 compounds, 4% hits. AID 2794, 2010; further: nearly all actives have a fitted effect of over 60% in size
GAPDH coupling: qHTS Assay for Inhibitors of Fructose-1,6-bisphosphate Aldolase from Giardia Lamblia: Coupling assay counterscreen confirmation; shares compounds with Giardia FBPA inh-1; GAPDH coupling enzyme counterscreen, biochemical, qHTS; Potency, µM (highest dose often 57.5 µM), inactives show at the highest dose activity change, negative = inhibition, most hits filed as inhibitors; 1,500 compounds, 6% hits; AID 2795, 2010; further: nearly all actives have a fitted effect of over 55% in size
An asterisk follows results filed as active; ? = inconclusive; / = no result shown; [ ] = remark or other dose. Unless noted, the call rests on the fitted dose curve; in most records, active means well fitted curve in the direction sought with a large enough effect; inconclusive means small, poorly fitted or top-dose-only effect, or another doubt; inactive means no such curve, though single readings can be large; an effect the other way counts as inactive or inconclusive. Unless noted, on the % scale 0 is the no-effect control and ±100 the full control effect; potency means the concentration at half of the fitted maximal effect.

SMILES	Sm TGR inh	RE007 growth inh	AmpC inh no detg	AmpC detergent	Giardia FBPA inh-1	Giardia growth	Mammal cell tox	Giardia FBPA inh-2	Rabbit aldolase	GAPDH coupling
CCN1C(=O)/C(=c2\o/c(=C3\C=Cc4ccccc4N3CC)c(=O)n2CC)SC1=S	3.9%	-11.2%	-13.5%	?	-1.7%	/	/	/	/	/
CCCCCn1cnc2c(=S)nc(N)[nH]c21	-8.3%	/	-14.5%	2.0%	2.81µM*	96.8%	-9.1%	2.7%	3.4%	12.7%
CCOc1ccccc1C(=O)NCC(=O)OCC(=O)NCCc1ccc(S(N)(=O)=O)cc1	-4.2%	4.5%	-2.1%	?	-0.1%	/	/	/	/	/
O=C(Cn1cnc2onc(-c3ccc(F)cc3)c2c1=O)N1CCN(c2ccccc2F)CC1	8.0%	/	/	-0.8%	/	/	/	/	/	/
O=C(c1ccc2c(=O)n(C3CCCC3)c(=S)[nH]c2c1)N1CCCCCC1	-1.8%	7.7%	-31.7%	-5.6%	17.7µM*	2.5%[10.4 µM]	-10.5%	5.7%	3.1%	7.9%
COc1cc(/C=C2\SC(c3ccc(C)cc3)=NC2=O)cc(OC)c1O	-25.7%	-11.0%	9.4%	6.8%	14.1µM*	?	-6.6%	14.1µM*	?	?
CCOC(=O)c1c(-c2ccc(OC)cc2)csc1NC(=O)CNCc1ccco1	14.8%	-18.5%	21.0%	9.6%	?	/	/	/	/	/
CN(C)c1ccc(S(=O)(=O)NCC(=O)OCC(=O)Nc2cccc(Cl)c2)cc1[N+](=O)[O-]	-2.7%	7.3%	-6.6%	-8.2%	2.4%	/	/	/	/	/
CCc1cc(C(=O)Nc2cc(S(=O)(=O)N3CCOCC3)ccc2N2CCN(CC)CC2)sc1C	/	-12.1%	/	/	/	/	/	/	/	/
CC(C)(C)NNC(=S)Nc1ccc(S(=O)(=O)N2CCOCC2)cc1	?	-0.8%	-34.9%	-5.3%	22.3µM*	-2.8%[10.4 µM]	-5.3%	-0.5%	7.3%	8.4%
Cc1ccc(NC(=O)CN(C)CC(=O)Nc2cccc(F)c2)cc1S(=O)(=O)N1CCCCCC1	-23.8%	7.3%	20.2%	2.2%	15.8µM*	-4.9%	-4.4%	1.3%	-3.9%	-2.9%
CC(Sc1nnc(-c2ccco2)n1-c1ccccc1)C(=O)NCC1CCCO1 (centres undefined)	-24.5%	11.3%	3.2%	-9.6%	/	/	/	/	/	/
CN1/C(=C\C(=O)CSc2cccc[n+]2[O-])C(C)(C)c2ccccc21	2.3%	8.2%	1.2%	4.2%	11.2µM*	-20.6%	24.2%	-2.6%	7.5%	2.5%
Cc1nnc(N/N=C/c2cccc(OCc3ccc(Cl)c(Cl)c3)c2)n1N	0.3%	-6.7%	78.0%	-15.6%	17.7µM*	?	1.4%	?	-18.9%	?
COc1ccc(OC)c(N=c2ssnc2Cl)c1	56.2µM*	?	-32.1%	-10.5%	17.7µM*	?	8.9%	-10.0%	4.7%	-3.7%

Source: PubChem
